Results on 40 molecules are retold here after PubChem BioAssay (Tox21).

Where “and” joins values, the source holds several entries; their conditions need not be identical. Identical values can stand only once. Results filed as inconclusive are left out. A call without a number means that no potency is given here. The source holds several records for some structures; these can differ, active in one and inactive in another. Calls of active or inactive are those of the source. Calls follow the shape of the dose curve; as a rule, active = well fitted cell-killing curve with a large enough effect in the repeat runs; inconclusive = weak or mixed curves, or effect the other way; inactive = flat fitted curve, though single readings scatter.
Potency is read from the fitted curve at half-maximal effect.

This assay is described as follows: qHTS RealTime-Glo MT Cell Viability Assay in HEK293 cells - 32 hour (AID 1224868). Also: nearly all actives have a fitted effect of over 50% in size. As to activity change, negative = cytotoxic: top concentration of the series differs between compounds. Conditions: RealTime-Glo luminescence; series mostly up to 76.8 µM; activity change, negative = cytotoxic: at the top concentration. An excerpt: National Center for Advancing Translational Sciences [NCATS]
NIH Chemical Genomics Center [NCGC]
U.S. Environmental Protection Agency [EPA]
National Institutes of Environmental Health Sciences [NIEHS]
National Toxicology Program [NTP]
U.S. Food and Drug Administration [FDA]
Measure of cell viability is critical in the cell-base assay. Analysis of cell viability is necessary for the characterization of cell responses to cytotoxic drugs and environmental stress. A RealTime-Glo MT Cell Viability Assay to monitor cell viability in real time of continues cell culture during 40 hours of compound treatment was used to screen Tox21 10K library compounds in Hek293 cells. The RealTime-Glo MT Cell Viability Assay is a nonlytic, homogeneous, bioluminescent method to measure cell viability in real time using a simple, plate-based method. The assay involves adding NanoLuc luciferase and a cell-permeant prosubstrate to cells in culture. Viable cells reduce the proprietary prosubstrate to generate a substrate for NanoLuc luciferase. This substrate diffuses from cells into the surrounding culture medium, where it is rapidly used by the NanoLuc Enzyme to produce a luminescent signal. The signal correlates with the number of viable cells, making the assay well suited for cytotoxicity studies.
Tox21 Assay Protocol Summary:
The mixture of Hek293 cell suspension and reagents were dispensed at 600cells/6 ul/well in 1536-well tissue culture treated black solid bottom plates using a Multidrop dispenser. After the assay plates were incubated at a 37 C/5% CO2 incubator for 5 hours, 23 nL of compounds dissolved in DMSO, positive and negative controls was transferred to the assay plate by a pintool work station. The plates were incubated at 37 C for 40 hours. The luminescence intensity were measured at 0h, 8h, 16h, 24h, 32h and 40h time points using ViewLux plate reader during compound treatment.
With `COc1cc(Cc2cnc(N)nc2N)cc(OC)c1OC`, the “activity change, negative = cytotoxic” value was -15.9% [at 35.3 µM] (inactive).
For the molecule `O=[N+]([O-])c1ccc(/C=C/c2ccc([N+](=O)[O-])cc2S(=O)(=O)O)c(S(=O)(=O)O)c1`, the Potency result is “inactive”.
For `CC(C)CC(=O)CC(C)C`, the Potency entry was “inactive”.
In the case of `C[Si](O[Si](C)(C)C)O[Si](C)(C)C`, the Potency result is “inactive”.
For `CC(=O)Nc1ccccc1`, the Potency entry is “inactive”.
As for `O=C(O)CC(C(=O)O)C(CC(=O)O)C(=O)O` (stereo not given), the Potency result is “inactive”.
For `C=CCOC(=O)c1ccccc1C(=O)OCC=C`, the “activity change, negative = cytotoxic” value is 7.38% (inactive).
In the case of `O=C(O)[C@H](O)[C@@H](O)[C@H](O)[C@H](O)CO`, the Potency result was “inactive”.
On the same count and under the same terms, the result for `Cc1cccnc1` reads “inactive”.
For `C#C[C@]1(O)CC[C@H]2[C@@H]3CCC4=CC(=O)CC[C@@H]4[C@H]3CC[C@@]21C`, the “activity change, negative = cytotoxic” value was -11.7% [at 35.3 µM] (inactive).
With `CCCCCCCCCC`, the “activity change, negative = cytotoxic” value was 1.67% (inactive).
As for `OCCOCCOCCO`, the Potency result is “inactive”.
`CC(=O)c1ccccc1`: the Potency entry was “inactive”.
In the case of `Oc1cccc2ccccc12`, the Potency result is “inactive”.
For `O=S(=O)(O)c1ccc2ccccc2c1`, the Potency result was “inactive”.
On the same count and under the same terms, the entry for `CCC(O)OC(O)CC` (stereo not given) is “inactive”.
Consider `O=C(O)CCCCCCCCCCC(=O)O`, for which the Potency entry was “inactive”.
For the molecule `CN(C)CCC(c1ccc(Cl)cc1)c1ccccn1` (stereo not given), the Potency entry is “inactive”.
With `O=C(Oc1ccccc1)c1ccccc1`, the Potency result is “inactive”.
As for `O=C(CC(C(=O)OC1CCCCC1)S(=O)(=O)O)OC1CCCCC1` (stereo not given), the Potency result is “inactive”.
Consider `Cc1ccc(S(N)(=O)=O)cc1`, for which the Potency result was “inactive”.
For the molecule `CCCCN(CCCC)CCCC`, the Potency result is “inactive”.
With `CC1CCC2CC1C2(C)C` (stereo not given), the Potency entry is “inactive”.
Still for that read-out and setting: the entry for `CCCCC(CC)COC(=O)CCCCC(=O)OCC(CC)CCCC` (stereo not given) is “inactive”; for `CCCCCCCCCCCCOCCO` it is “inactive”.
As for `CCCCC(CC)COC(=O)CS` (stereo not given), the Potency entry is “inactive and 17.4 µM (active)”.
Consider `CCCC(C)=O`, for which the Potency entry was “inactive”.
With `CCCCCC1=CCCC1=O`, the Potency entry was “inactive”.
Turning to `Nc1cc([N+](=O)[O-])ccc1O`, the Potency result was “inactive”.
In the case of `COCCCOc1ccnc(CS(=O)c2nc3ccccc3[nH]2)c1C` (stereo not given), the Potency is 9.74 µM (active) and inactive.
Same read-out and setting: the entry for `c1ccc2scnc2c1` is “inactive”.
On to `C=C(C)C(=O)OCCOCCOCCOC(=O)C(=C)C`, for which the Potency result is “inactive”.
Turning to `CCOC(=O)NNc1nncc2ccccc12`, the Potency entry is “inactive”.
Regarding `CCN(CC)c1ccc(C(=O)c2ccccc2C(=O)O)c(O)c1`, the Potency result was “inactive”.
Take `CC(C)(N)CO`: the Potency result is “inactive”.
`FC(F)(F)c1ccc(Cl)c(Cl)c1`: the Potency result was “inactive”.
The same measure, in the same setting: the entry for `O=C(O)c1ccc2c(c1)C(=O)OC2=O` is “inactive”.
On to `C#CCN(C)Cc1ccccc1`, for which the Potency entry is “inactive”.
Consider `O=C(O)c1ccccc1C(c1ccc(O)cc1)c1ccc(O)cc1`, for which the Potency result was “inactive”.
As for `c1ccc(OCCOc2ccccc2)cc1`, the Potency result is “inactive”.
